From PubChem
PINK1 modulator: A Quantitative High throughput Screen to Identify Chemical Modulators of PINK1 Expression; PINK1 immunofluorescence, high-content cytometry, 24 h; Potency, µM (doses to about 76.6 µM), for inactives: at the highest dose activation (PINK1 increase), usual class: activators; 0.2% of 410,000 active; AID 624263, 2012; active = well fitted activation curve with a large enough effect; inconclusive = small, poorly fitted or top-dose-only effect; cell line not stated here; also: potency is read from the fitted curve at half-maximal effect; % of control where 0% means no effect; nearly all actives have a fitted effect of over 65% in size
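Cells are seeded, rested 12 hours, then given compound at five concentrations or DMSO for 24 hours. After fixation, blocking and antibody staining, PINK1 amount and mitochondrial localization are scored; CCCP serves as control.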
BRCA1 expr act: qHTS Assay to Identify Small Molecule Activators of BRCA1 Expression | MCF7-BRCA1-FFLuc reporter, luminescence, 48 h; response scale: scaled: vehicle 0%, 10 µM genistein 100% | Potency, µM (doses to about 46.1 µM), inactives show at the highest dose activation, most hits filed as activators | 1.1% of 380,000 active; also: potency is read from the fitted curve at half-maximal effect; nearly all actives have a fitted effect of over 80% in size
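Using MCF7 cells harboring a BRCA1 firefly luciferase reporter, plated 2 h before compound pinning, the screen measured luminescence after 48 h incubation. Responses were normalized to DMSO and 10 microM genistein, then fitted for concentration-effect.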
TCR activator: Activators of T cell receptors: qHTS campaign. primary human leukocytes, anti-CD3, IL-2 HTRF, 48 h. Potency, µM (series often up to 9.22 µM), inactives show top-dose activation of IL-2 secretion, actives largely listed as activators. 330,000 tested, under 10 active. AID 504894, 2011; also: % of control where 0% means no effect
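HTRF read-out of IL-2 secretion: europium cryptate donor excited at 320nm, d2 acceptor emission at 665nm. Cells were primary human leukocytes incubated 48 hr with compounds and a-CD3 beads, supplying TCR signal only.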
Akt phos inh: HTS Assay for Inhibitors of Akt Phophorylation: Primary Screen; activity change, % for hits at 50 µM; 0.32% of 360,000 active; Neuro2A IGF-stimulated pAkt S473 HTRF, 20 min; stronger effect = lower value; in the data active = activity change below about -80%; inconclusive = mostly about -51% to -80%; also: % is scaled to controls: 0 for no effect and ±100 for the full control effect
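Single-point screen (50 µM final compound) in Neuro2A cells stimulated 20 min with 6 nM IGF at 37 deg C. After lysis, Ser473-phosphorylated Akt read by HTRF (ex 330 nm, em 615/665 nm) as the 665/615 ratio.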
* hit, by the source's call; i = inactive; ? = inconclusive; . = not tested or not shown; [ ] = another dose, or the depositor's remark. Rows were chosen to be rich in hits. Some 1.5% of all compounds tested hit in one or more screens of this group. Unless noted, calls follow the shape of the dose curve; as a rule, active = well fitted curve in the direction sought with a large enough effect; inconclusive = small, poorly fitted or top-dose-only effect, or another doubt; inactive = no such curve, though single readings can be large; an effect the other way counts as inactive or inconclusive.

SMILES	PINK1 modulator	BRCA1 expr act	TCR activator	Akt phos inh
CCOc1ccc(NS(=O)(=O)c2ccc(NS(C)(=O)=O)cc2)cc1	-1%	1%	7%	i
COc1ccc(/C=C(/C#N)c2nc(-c3cc4ccccc4oc3=O)cs2)cc1	1%	.	.	.
CN1CCN(CCc2nc3cc(NC(=O)c4ccco4)ccc3n2C)CC1	-1%	0%	2%	i
COc1ccc(CN2CCCC(n3cc(C(=O)N4CCCCC4)nn3)C2)cc1OC (centres undefined)	-1%	.	.	.
CC(C)CSc1nnc(N)s1	-1%	12%	8%	i
Cc1cc(N2CCOCC2)n2ncc(-c3ccccc3)c2n1	-1%[38.3 µM]	-61%	1%	i
COCCn1c(C)cc(C(=O)COC(=O)c2ccccc2Br)c1C	1%	-32%	-12%	i
Nc1ccc2c(c1)C(=O)N(c1ccc3ccccc3c1)C2=O	-1%	11µM*	.	.
Cc1ccc(-c2nc3ccccc3s2)cc1S(=O)(=O)N1CCOCC1	30%[38.3 µM]	0%	.	-90%*
Fc1ccc(-c2nc3ccc(Br)cn3c2Cc2cccc(F)c2)cc1	2%	59%	.	i
Cn1ccs/c1=N\C(=O)Nc1cccc(Cl)c1	1%	3.5µM*	1%	i
CN(C)/N=C/c1ccc(OS(=O)(=O)c2ccccc2)cc1	1%	10µM*	11%	i
COC(=O)C1C(c2ccccc2)C(C(=O)O)C1c1ccccc1 (centres undefined)	0%	9%	6%	i
COc1cc(CNc2ccc3c(c2)ncn3C(C)C)cc(OC)c1OC	8%	.	.	.
O=C(OCC(=O)N1CCN(c2ccccc2)CC1)c1cccc([N+](=O)[O-])c1	1%	-11%	5%	i
CCn1cnc2cc(NCc3ccc(Br)cc3)ccc21	-1%	4.5µM*	1%	i
COc1ccccc1NC(=O)c1ccc(COc2ccc(C)c(C)c2)o1	0%	.	.	.
COc1cc(CN2CCCCC2)ccc1OCc1ccccc1	1%	10µM*	5%	i
CCOc1ccc(/C=N/OCC(=O)Nc2ccc(OCc3ccccc3)cc2)cc1OC	-1%	7.9µM*	-10%[46.1 µM]	i
COCCn1c(C)cc(C(=O)COC(=O)Cc2n[nH]c(=O)c3ccccc23)c1C	5%	8.9µM*	5%	i
COCCn1c(C)cc(C(=O)CSc2ccc(NC(C)=O)cc2)c1C	-3%	7.1µM*	5%	i
O=C(CCNc1ccc(Cl)cc1)c1cccs1	3%	2%	-1%[46.1 µM]	i
COc1ccc(NC(=O)CCCC(=O)c2ccccc2)cc1OC	3%	-2%	-3%	i
Fc1cccc(F)c1-c1nc(-c2ccncc2)no1	-2%	8.9µM*	6%	i
CCOCC(=O)Nc1c(C(=O)Nc2ccc3c(c2)OCCO3)oc2ccccc12	-1%	2µM*	0%	i
SMILES	PINK1 modulator	BRCA1 expr act	TCR activator	Akt phos inh
Cc1cc(NC(=O)/C=C/c2ccco2)ccc1NC(=O)c1ccccc1	-1%	13%	-3%	i
COc1ccc(-n2nc(C(=O)NCC(=O)N3CCCCCC3)c3ccccc3c2=O)c(OC)c1	-1%	11µM*	0%	i
Cc1ncc2c(c1CNC(=O)c1cncs1)CCN(C(=O)c1ccc(-c3ccccc3)cc1)C2	1%	.	.	.
O=C(N/N=C/c1ccc(OCc2ccccc2)cc1)c1cc[n+](Cc2ccccc2)cc1	5%	3.5µM*	1%[46.1 µM]	i
CC(=O)N1CCN(/[N+]([O-])=N/Oc2ccc([N+](=O)[O-])cc2[N+](=O)[O-])CC1	1%	-32%	.	.
COC(=O)c1ccc(NC(=O)Nc2cccc(F)c2)cc1	?	98%	-5%	i
O=C(/C=C/c1ccccn1)NCC1Cc2cccc(-c3ncccn3)c2O1 (centres undefined)	1%	.	.	.
CCc1nnc(NC(=O)c2cc(C)oc2C)s1	1%	5.6µM*	4%	i
O=C(Nc1ccc2c(c1)Cc1ccccc1-2)c1cccnc1	-1%	2.8µM*	7%	i
